# Data from the supplement of paper PMC10849652.
# About 7,900 targets were measured; listed, in parts, are those with a hit and a random draw of the rest. About 0.6% of all pairs of compound and target were hits. Unmarked numbers belong to inactive results.
# Tests used:
# Experiment in all cases: log2 fold change, soluble protein after heating vs DMSO (PISA); higher = thermal stabilisation; K562 cells, 10 uM, 30 min; active = over 0.2 and 3.5 SD of the protein, either way, in both replicates (recomputed)
# [1] = compound: COC1=CC=C(C=C1)CN2C=CC3=C2C=C(C=C3)C(=O)NO
# In short: (§1)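 K562 cells at 2×10^6 cells/mL were treated for 30 min with 10 μM compound, and aliquots were heated for 3 min over 48°C-58°C before pooling. Extraction used PBS with 0.5% NP-40 at 4°C, and soluble protein was the supernatant after 21,000xg for 90 min, measured by TMTpro 16plex LC-MS/MS with channel sums equalised. Thermal stability values, relative to control samples and from duplicates, are log2 fold changes.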
# [2] = compound: CON(C)C(=O)N1N=C(c2cc(F)ccc2F)S[C@@]1(CCCN)c1ccccc1 [filanesib]
# In short: as §1
# [3] = compound: CO[C@H]1C[C@@H]2CC[C@@H](C)[C@@](O)(O2)C(=O)C(=O)N2CCCC[C@H]2C(=O)O[C@H]([C@H](C)C[C@@H]2CC[C@H](n3cnnn3)[C@H](OC)C2)CC(=O)[C@H](C)/C=C(\C)[C@@H](O)[C@@H](OC)C(=O)[C@H](C)C[C@H](C)/C=C/C=C/C=C/1C [zotarolimus]
# In short: as §1
# [4] = compound: COc1cc(C(=O)O)ccc1NC(=O)[C@@H]1N[C@@H](CC(C)(C)C)[C@](C#N)(c2ccc(Cl)cc2F)[C@H]1c1cccc(Cl)c1F [idasanutlin]
# In short: as §1
# [5] = compound: COc1cc(Nc2ncc3c(n2)-c2ccc(Cl)cc2C(c2c(F)cccc2OC)=NC3)ccc1C(=O)O [alisertib]
# In short: as §1
# [6] = compound: COc1cc2nc(-c3cc(F)ccc3O)nc(N[C@@H]3CNC[C@H]3C(C)(C)O)c2cc1OC
# In short: as §1
# [7] = compound: COc1cc2ncnc(Nc3ccc(F)c(Cl)c3)c2cc1OCCCN1CCOCC1 [gefitinib]
# In short: as §1
# [8] = compound: COc1cccc2cc(-c3nc([C@H]4CC[C@H](C(=O)O)CC4)n4ncnc(N)c34)[nH]c12
# In short: as §1
# [9] = compound: CS(=O)(=O)CCNCc1ccc(-c2ccc3ncnc(Nc4ccc(OCc5cccc(F)c5)c(Cl)c4)c3c2)o1 [lapatinib]
# In short: as §1
# [10] = compound: CS(=O)(=O)N1CCN(Cc2cc3nc(-c4cccc5[nH]ncc45)nc(N4CCOCC4)c3s2)CC1 [pictilisib]
# In short: as §1
# UniProt Q15392, sequence (Q15392 whole entry, looked up): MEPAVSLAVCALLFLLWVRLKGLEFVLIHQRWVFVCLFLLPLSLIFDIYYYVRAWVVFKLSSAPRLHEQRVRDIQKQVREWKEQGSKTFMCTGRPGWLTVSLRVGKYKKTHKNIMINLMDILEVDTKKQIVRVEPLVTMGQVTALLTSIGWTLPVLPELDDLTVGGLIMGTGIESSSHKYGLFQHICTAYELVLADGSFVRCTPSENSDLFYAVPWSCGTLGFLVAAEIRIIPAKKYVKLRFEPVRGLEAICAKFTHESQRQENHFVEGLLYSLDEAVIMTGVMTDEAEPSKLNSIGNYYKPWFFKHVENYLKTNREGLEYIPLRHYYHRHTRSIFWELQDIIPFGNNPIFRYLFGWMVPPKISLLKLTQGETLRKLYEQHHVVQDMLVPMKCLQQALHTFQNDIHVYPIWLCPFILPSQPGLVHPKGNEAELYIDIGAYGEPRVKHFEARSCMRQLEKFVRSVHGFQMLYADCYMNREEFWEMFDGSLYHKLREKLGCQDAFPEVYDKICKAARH
# UniProt Q13011, sequence (Q13011 whole entry, looked up): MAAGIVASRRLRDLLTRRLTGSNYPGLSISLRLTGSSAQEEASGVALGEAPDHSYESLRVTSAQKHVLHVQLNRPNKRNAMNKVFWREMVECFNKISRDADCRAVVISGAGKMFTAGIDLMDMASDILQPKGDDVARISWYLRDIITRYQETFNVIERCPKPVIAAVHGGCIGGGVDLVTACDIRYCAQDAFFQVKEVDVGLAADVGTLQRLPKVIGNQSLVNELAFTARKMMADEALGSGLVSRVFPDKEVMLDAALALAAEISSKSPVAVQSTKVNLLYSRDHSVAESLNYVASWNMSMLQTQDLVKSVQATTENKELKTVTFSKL
# UniProt O75071, sequence (O75071 whole entry, looked up): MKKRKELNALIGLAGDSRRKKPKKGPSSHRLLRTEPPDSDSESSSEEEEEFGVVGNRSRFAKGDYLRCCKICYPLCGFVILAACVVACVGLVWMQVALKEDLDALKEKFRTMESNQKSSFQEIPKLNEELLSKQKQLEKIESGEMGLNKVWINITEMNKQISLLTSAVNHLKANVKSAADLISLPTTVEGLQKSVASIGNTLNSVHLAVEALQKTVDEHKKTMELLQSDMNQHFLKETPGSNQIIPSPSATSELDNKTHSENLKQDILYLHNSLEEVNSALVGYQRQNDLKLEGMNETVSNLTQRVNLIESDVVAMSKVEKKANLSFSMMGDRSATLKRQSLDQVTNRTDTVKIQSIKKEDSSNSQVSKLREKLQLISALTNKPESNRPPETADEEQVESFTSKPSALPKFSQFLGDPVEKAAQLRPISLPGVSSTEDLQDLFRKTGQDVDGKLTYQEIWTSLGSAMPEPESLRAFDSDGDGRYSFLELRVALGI
# UniProt Q5W0V3, sequence (Q5W0V3 whole entry, looked up): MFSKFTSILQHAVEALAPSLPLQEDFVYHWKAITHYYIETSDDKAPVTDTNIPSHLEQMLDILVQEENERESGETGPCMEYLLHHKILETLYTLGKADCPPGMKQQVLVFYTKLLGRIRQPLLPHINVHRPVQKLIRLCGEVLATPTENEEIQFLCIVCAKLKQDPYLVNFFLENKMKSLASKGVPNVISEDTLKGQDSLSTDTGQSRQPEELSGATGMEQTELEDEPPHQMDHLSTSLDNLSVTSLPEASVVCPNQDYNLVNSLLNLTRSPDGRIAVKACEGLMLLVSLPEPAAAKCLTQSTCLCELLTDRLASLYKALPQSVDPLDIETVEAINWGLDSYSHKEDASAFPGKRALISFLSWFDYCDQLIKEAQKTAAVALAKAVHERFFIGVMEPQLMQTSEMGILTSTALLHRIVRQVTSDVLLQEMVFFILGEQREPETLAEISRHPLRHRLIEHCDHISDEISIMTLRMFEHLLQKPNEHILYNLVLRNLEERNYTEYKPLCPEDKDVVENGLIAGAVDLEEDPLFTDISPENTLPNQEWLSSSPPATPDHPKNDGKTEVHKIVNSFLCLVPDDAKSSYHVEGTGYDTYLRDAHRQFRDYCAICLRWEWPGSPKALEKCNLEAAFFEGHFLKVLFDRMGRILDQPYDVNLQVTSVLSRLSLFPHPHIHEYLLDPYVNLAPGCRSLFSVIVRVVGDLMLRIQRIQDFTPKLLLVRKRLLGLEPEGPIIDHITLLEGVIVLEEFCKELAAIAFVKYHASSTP
# UniProt Q8NBA8, sequence (Q8NBA8 whole entry, looked up): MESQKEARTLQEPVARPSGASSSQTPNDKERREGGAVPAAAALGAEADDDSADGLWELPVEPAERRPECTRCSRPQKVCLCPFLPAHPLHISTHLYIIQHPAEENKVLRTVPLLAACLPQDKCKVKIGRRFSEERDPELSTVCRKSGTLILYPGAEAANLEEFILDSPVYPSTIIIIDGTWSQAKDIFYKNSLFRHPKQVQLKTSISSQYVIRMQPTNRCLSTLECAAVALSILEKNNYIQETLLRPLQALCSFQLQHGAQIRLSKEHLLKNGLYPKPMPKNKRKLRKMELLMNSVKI
# UniProt Q6UX04, sequence (Q6UX04 whole entry, looked up): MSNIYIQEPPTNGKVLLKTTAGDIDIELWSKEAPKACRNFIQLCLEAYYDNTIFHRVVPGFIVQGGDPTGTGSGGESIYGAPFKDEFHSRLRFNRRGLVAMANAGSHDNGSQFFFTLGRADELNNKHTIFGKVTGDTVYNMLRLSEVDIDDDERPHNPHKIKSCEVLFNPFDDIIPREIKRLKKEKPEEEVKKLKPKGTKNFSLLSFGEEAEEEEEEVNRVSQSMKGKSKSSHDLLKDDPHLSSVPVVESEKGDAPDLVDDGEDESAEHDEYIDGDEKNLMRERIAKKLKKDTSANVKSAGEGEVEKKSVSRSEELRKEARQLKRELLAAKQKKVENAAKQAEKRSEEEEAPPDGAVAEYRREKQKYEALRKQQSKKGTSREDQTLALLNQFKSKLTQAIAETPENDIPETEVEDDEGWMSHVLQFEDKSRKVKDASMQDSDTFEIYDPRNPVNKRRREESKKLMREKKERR
# UniProt Q9UBR2, sequence (Q9UBR2 whole entry, looked up): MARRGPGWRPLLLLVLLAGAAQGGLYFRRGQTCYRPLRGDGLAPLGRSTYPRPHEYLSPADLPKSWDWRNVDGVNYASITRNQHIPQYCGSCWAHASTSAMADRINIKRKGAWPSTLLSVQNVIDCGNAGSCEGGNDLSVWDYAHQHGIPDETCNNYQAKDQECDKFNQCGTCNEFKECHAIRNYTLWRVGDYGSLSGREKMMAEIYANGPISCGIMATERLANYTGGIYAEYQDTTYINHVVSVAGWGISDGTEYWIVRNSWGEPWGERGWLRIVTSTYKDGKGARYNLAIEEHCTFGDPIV
# UniProt Q9NVR5, sequence (Q9NVR5 whole entry, looked up): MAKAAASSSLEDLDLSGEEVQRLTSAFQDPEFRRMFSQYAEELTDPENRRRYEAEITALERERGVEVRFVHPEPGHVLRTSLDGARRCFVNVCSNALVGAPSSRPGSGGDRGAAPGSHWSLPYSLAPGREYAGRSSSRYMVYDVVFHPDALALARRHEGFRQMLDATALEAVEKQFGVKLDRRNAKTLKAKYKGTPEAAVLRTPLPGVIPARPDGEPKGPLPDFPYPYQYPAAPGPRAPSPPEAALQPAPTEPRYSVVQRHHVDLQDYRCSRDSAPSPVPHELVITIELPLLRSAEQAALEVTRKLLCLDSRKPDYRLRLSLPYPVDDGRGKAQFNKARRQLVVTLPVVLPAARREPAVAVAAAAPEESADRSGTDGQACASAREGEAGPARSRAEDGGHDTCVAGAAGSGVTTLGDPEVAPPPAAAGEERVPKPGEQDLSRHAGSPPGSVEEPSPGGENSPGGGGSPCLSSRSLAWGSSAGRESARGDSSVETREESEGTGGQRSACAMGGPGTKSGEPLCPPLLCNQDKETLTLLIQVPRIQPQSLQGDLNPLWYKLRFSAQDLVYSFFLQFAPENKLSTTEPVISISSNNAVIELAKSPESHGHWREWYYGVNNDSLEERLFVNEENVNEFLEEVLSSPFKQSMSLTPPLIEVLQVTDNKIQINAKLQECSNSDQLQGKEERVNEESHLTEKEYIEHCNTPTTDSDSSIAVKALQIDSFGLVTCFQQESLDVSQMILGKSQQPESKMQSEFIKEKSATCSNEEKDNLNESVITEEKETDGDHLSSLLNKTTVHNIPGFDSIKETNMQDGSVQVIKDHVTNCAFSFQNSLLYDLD
# UniProt O76075, sequence (O76075 whole entry, looked up): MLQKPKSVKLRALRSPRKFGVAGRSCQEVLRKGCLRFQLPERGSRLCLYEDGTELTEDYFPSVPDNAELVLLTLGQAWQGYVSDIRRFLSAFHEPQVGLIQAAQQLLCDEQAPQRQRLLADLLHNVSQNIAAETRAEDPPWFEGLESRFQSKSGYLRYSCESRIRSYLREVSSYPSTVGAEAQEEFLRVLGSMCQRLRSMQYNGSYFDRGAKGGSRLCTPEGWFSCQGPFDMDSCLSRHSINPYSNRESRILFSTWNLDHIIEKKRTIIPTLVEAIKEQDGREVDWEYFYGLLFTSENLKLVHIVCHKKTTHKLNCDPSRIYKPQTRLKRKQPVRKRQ
# UniProt P53634, sequence (P53634 whole entry, looked up): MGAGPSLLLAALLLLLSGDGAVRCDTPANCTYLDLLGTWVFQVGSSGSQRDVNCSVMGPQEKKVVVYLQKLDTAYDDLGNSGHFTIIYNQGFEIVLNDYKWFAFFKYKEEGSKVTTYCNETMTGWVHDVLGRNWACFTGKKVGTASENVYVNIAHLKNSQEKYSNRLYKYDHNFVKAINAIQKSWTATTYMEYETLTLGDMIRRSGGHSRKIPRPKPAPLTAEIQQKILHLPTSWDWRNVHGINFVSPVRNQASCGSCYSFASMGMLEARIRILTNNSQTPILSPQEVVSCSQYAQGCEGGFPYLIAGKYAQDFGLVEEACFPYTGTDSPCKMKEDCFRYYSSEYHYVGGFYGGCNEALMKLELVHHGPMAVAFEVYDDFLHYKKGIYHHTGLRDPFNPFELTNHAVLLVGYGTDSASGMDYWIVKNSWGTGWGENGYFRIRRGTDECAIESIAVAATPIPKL
Target,log2 fold change [1],log2 fold change [2],log2 fold change [3],log2 fold change [4],log2 fold change [5],log2 fold change [6],log2 fold change [7],log2 fold change [8],log2 fold change [9],log2 fold change [10]
DFFB (UniProt O76075),-0.016,-0.141,-0.093,-0.03,-0.004,0.06,-0.054,0.041,-0.015,-0.074
CTSC (UniProt P53634),0.019,-0.065,0.001,-0.024,0.021,-0.04,0.036,0.026,-0.031,0.083
DTWD2 (UniProt Q8NBA8),-0.229,0.307,-0.036,-0.073,0.069,-0.18,-0.159,0.002,0.151,-0.042
DNAAF2 (UniProt Q9NVR5),0.009,-0.012,0.016,-0.033,0.005,0.015,0.035,0.062,-0.026,0.232
DHCR24 (UniProt Q15392),0.061,-0.074,0.013,-0.087,-0.123,0.047,1.05 (active),-0.038,0.711,0.055
DIP2A (UniProt Q14689),-0.097,0.028,-0.018,-0.047,0.357,-0.098,0.008,-0.004,-0.047,0.103
CWC27 (UniProt Q6UX04),0.047,-0.017,-0.068,0.014,-0.043,0.061,0.021,-0.046,-0.004,-0.036
ERCC2 (UniProt P18074),-0.024,0.018,0.068,0.063,0.001,-0.061,-0.03,-0.021,0.049,0.042
ESYT1 isoform 2 (UniProt Q9BSJ8),0.042,0.013,0.08,0.08,-0.094,0.008,0.053,-0.122,0.089,-0.038
DDX5 (UniProt P17844),0.118,0.013,0.062,0.024,0.006,0.088,0.031,0.004,0.02,0.097
CTSZ (UniProt Q9UBR2),0.073,-0.05,0.011,-0.019,-0.079,-0.172,0.035,0.07,0.015,0.176
DNM2 (UniProt P50570),-0.022,-0.107,0.016,-0.078,-0.073,0.099,0.002,0.023,-0.026,0.021
ECH1 (UniProt Q13011),-0.008,-0.215,-0.05,-0.134,0.033,0.045,-0.032,0.02,-0.011,0.033
EFCAB14 (UniProt O75071),0.139,-0.018,0.147,0.027,0.043,-0.014,0.04,-0.04,0.021,0.06
FAM160B1 (UniProt Q5W0V3),0.026,-0.145,0.004,-0.053,-0.096,-0.092,0.047,-0.027,0.009,-0.009
